EphB4 ephrin blk: EphB4-ephrin-B2 interaction antagonists, primary screen, biochemical, TNYL-RAW peptide probe, fluorescence polarization. EphB4 LBD / TNYL-RAW-Alexa532 peptide. inhibition, % at 7 µM. actives 0.15% (n = 97,000);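 active = inhibition above the screen-wide mean inhibition plus 3 SD, cut at about 15% in these data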;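 also: 0% = DMSO wells and 100% = excess unlabeled TNYL-RAW peptide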
D1 mod: D1 CRE-luciferase signal change, two-sided – cell-based, HEK293 D1, dopamine EC30, D1 allosteric modulator project, primary screen; D(1A) dopamine receptor (Homo sapiens), P21728; actives 5.9% (n = 58,000); B-score at 10 µM; dopamine EC30 potentiation; actives deviate in either direction;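 active = luminescence count or its row- and column-corrected plate score outside the 99.7% band of the plate's sample wells, on either side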
Target sequence (P21728 whole entry, looked up): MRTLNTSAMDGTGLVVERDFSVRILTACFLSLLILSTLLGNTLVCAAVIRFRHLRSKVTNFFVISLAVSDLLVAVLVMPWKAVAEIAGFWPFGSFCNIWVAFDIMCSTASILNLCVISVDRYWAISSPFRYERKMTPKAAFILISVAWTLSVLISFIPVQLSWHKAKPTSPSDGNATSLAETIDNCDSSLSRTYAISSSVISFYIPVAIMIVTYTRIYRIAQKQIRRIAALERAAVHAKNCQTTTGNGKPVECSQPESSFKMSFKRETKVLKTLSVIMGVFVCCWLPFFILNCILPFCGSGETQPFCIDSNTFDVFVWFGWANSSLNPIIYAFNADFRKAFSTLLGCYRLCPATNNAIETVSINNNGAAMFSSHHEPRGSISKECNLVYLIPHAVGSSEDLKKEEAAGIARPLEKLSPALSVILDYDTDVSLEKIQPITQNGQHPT
DAT uptake mod: changed hDAT dopamine uptake under cocaine IC80, either direction, primary screen, cocaine antagonist project, cell-based, LLC-PK1 hDAT, [14C]-dopamine uptake, MLSMR. AID 449768, 2010. Sodium-dependent dopamine transporter (Homo sapiens), Q01959. B-score at 10 µM. actives 1.3% (n = 110,000). LLC-PK1 hDAT cells, [14C]-dopamine uptake with cocaine IC80; actives deviate in either direction;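 active = Z score or B-score, a plate-position-corrected score, falls beyond the plate's 99.7% confidence bounds, in either direction; inactive = both scores lie inside the 99.7% bounds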;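 also: scored against the spread of the other compound wells on the same plate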
D1 mod confirm: D1 receptor positive allosteric modulators, retest, confirmation, cell-based, HEK293 D1, CRE-luciferase, duplicate. shares compounds with D1 mod. dopamine EC30 potentiation; hits give high values. luminescence at 10 µM. actives 88% (n = 2,200). AID 642, 2007;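 active = luminescence in either of two replicates above the same-plate mean plus 3 SD of the low-dose dopamine control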
D1 no dopamine: D1 receptor agonism without dopamine, confirmation, mechanism study for D1 allosteric modulator project, cell-based, HEK293 D1, CRE-luciferase, secondary assay 1; AID 646, 2007; actives 0.8% (n = 1,900); shares compounds with D1 mod; luminescence, no dopamine; hits give high values; luminescence at 10 µM; in the data active = luminescence above about 3900
Isoprot counter: isoproterenol response counter-screen activity for D1 modulators; shares compounds with D1 mod; actives 63% (n = 2,200); AID 647; HEK293 D1 CRE-luciferase, isoproterenol EC30 counter-screen; calls only at 10 µM;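 active = luminescence in either replicate above plate mean of wells with a partly effective reference agonist dose plus 3 SD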;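 also: isoproterenol raises cAMP through native beta-adrenoceptor Gs so signal bypasses D1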
Active calls of the source: *. Many of the other results were omitted from the sample, so hits are more common in it than they were.

Screening Cc1c(C#N)c2ccccc2n1CC(=O)NCC1CCCO1 (stereo unspecified) returned EphB4 ephrin blk -2, D1 mod 3.8*, DAT uptake mod -0.15, D1 mod confirm 5268, D1 no dopamine 1692 and Isoprot counter inactive.
Screening CCOC(=O)c1c(NC(=O)Cc2cccs2)sc(C(=O)N2CCCCC2)c1C returned EphB4 ephrin blk -4, D1 mod 12*, DAT uptake mod 0.83, D1 mod confirm 17816*, D1 no dopamine 1812 and Isoprot counter active.
For CCN(c1cccc(C)c1)c1nc2ccsc2c(=O)s1 the results were EphB4 ephrin blk -2 and DAT uptake mod 1.
For CCOC(=O)c1[nH]c(COC(=O)C2CC(=O)N(Cc3ccccc3)C2)c(C(=O)OCC)c1C (stereo unspecified) the results were EphB4 ephrin blk 10, D1 mod 2.9*, D1 mod confirm 4948, D1 no dopamine 1448 and Isoprot counter inactive.
Screening O=c1c2ccccc2nc(SCc2cn3ccsc3n2)n1-c1ccc(F)cc1 returned EphB4 ephrin blk -3, D1 mod 8.2*, DAT uptake mod 1.7, D1 mod confirm 10696*, D1 no dopamine 1584 and Isoprot counter active.
`O=C(NCc1cccc(Br)c1)c1cc(-c2ccccc2)nn1CC1CC(c2cccc([N+](=O)[O-])c2)=NO1` (stereo unspecified) gave DAT uptake mod 2.5.
For O=C(OCCN1C(=O)c2ccccc2C1=O)c1cc(S(=O)(=O)N2CCOCC2)ccc1Cl the results were EphB4 ephrin blk -3, D1 mod 3.4*, DAT uptake mod 0.75, D1 mod confirm 9076*, D1 no dopamine 1544 and Isoprot counter active.
For O=C(Nc1ccc(NC(=O)C2CC2)nc1)c1ccncc1 the results were EphB4 ephrin blk 10, D1 mod 0.11 and DAT uptake mod 0.015.
Screening Cc1sc(NC(=O)CSc2nnc(COc3ccccc3)n2C)c(C#N)c1C returned EphB4 ephrin blk -1, D1 mod 6.8*, DAT uptake mod -1, D1 mod confirm 6452, D1 no dopamine 1688 and Isoprot counter inactive.
`Cc1occc(=O)c1O` gave DAT uptake mod 0.66.
Screening O=C(CSc1nnnn1Cc1ccccc1)c1ccccc1 returned EphB4 ephrin blk 7, D1 mod 4*, DAT uptake mod -1.4, D1 mod confirm 5880*, D1 no dopamine 1460 and Isoprot counter inactive.
CCOC(=O)C1CCN(Cc2cnc(Oc3ccc(OC)cc3)s2)CC1 was read as EphB4 ephrin blk 6 and DAT uptake mod -1.4.
For COc1cc(C2=NOC(C(=O)Nc3ccc(C(C)=O)cc3)C2)cc(OC)c1OC (stereo unspecified) the results were EphB4 ephrin blk 3, D1 mod 1.5 and DAT uptake mod -0.18.
Cc1ccc(Cn2cccc(NC(=O)NC3CCCCC3)c2=O)cc1 was read as EphB4 ephrin blk -10 and DAT uptake mod 0.064.
`CC(O)[C@H]1CNC(=O)C(=O)N1CCc1cc(C(F)(F)F)cc(C(F)(F)F)c1` (stereo partly specified) gave DAT uptake mod -0.77.
`CCCCC(=O)Nc1ccc(C(=O)Nc2nnc(COC)s2)cc1` gave EphB4 ephrin blk 4 and DAT uptake mod 1.9.
Screening N#CC1(c2nc3ccccc3[nH]2)CC1c1ccc2c(c1)OCO2 (stereo unspecified) returned EphB4 ephrin blk 4, D1 mod -0.93 and DAT uptake mod 0.32.
For COC/C=C/C1=CC2=CC(=O)C(C)(OC(=O)c3cnc4ccccc4n3)C(=O)C2=CN1C1CCCC1 (stereo unspecified) the results were DAT uptake mod -2.3.
`COc1ccc(OC)c(C2=NOC(C(=O)Nc3ccccc3SC)C2)c1` (stereo unspecified) gave EphB4 ephrin blk 0 and DAT uptake mod -1.5.
For CC1(C)CC(=O)C2=C(C1)OC(N)=C(C#N)C2CCc1ccccc1 (stereo unspecified) the results were EphB4 ephrin blk -3, D1 mod 8.9*, DAT uptake mod 0.76, D1 mod confirm 20388*, D1 no dopamine 1576 and Isoprot counter active.
For CCOc1ccc(-c2nnn(CC(=O)NCc3ccc(F)cc3)n2)cc1OCC the results were EphB4 ephrin blk 2, D1 mod 1.4 and DAT uptake mod -0.71.
`CCN(CC)c1ccc2c(c1)OC(N)=C(C#N)C2c1cccnc1` (stereo unspecified) gave EphB4 ephrin blk -8, D1 mod 9.3*, DAT uptake mod -1.8, D1 mod confirm 13200*, D1 no dopamine 2064 and Isoprot counter active.
c1ccc2c(c1)OCC(c1csc3ncnc(N4CCOCC4)c13)O2 (stereo unspecified) was read as EphB4 ephrin blk -9, D1 mod 3.8*, DAT uptake mod -0.058, D1 mod confirm 5072, D1 no dopamine 1584 and Isoprot counter active.
c1cncc(-c2nc(-c3ccco3)cs2)c1 was read as EphB4 ephrin blk 4, D1 mod 1.1 and DAT uptake mod -0.0029.
`COc1ccc(COc2cc(-c3cccc(OC)c3)nc3ccc(NC(=O)c4ccc(OC)cc4)cc23)cc1` gave DAT uptake mod -0.4.
Screening O=C(CCS(=O)(=O)c1ccccc1)Nc1nc2c(s1)COc1ccccc1-2 returned EphB4 ephrin blk 0 and DAT uptake mod -0.0042.
For CC(=O)Nc1ccc(S(=O)(=O)N(C)c2ccccc2)cc1 the results were DAT uptake mod -0.0076.
`Cc1cc(Nc2ccccc2)n(CCO)n1` gave EphB4 ephrin blk 2 and DAT uptake mod -0.074.
Screening CCOc1cc(C(=O)NCCOC)ccc1OC returned EphB4 ephrin blk 2, D1 mod 4.8*, DAT uptake mod -0.87, D1 mod confirm 7216*, D1 no dopamine 1968 and Isoprot counter inactive.
COc1ccc(OC)c(NC(=O)COC(=O)c2ccc(-n3cnnn3)cc2)c1 was read as EphB4 ephrin blk -9, D1 mod 0.85 and DAT uptake mod 0.63.
For CCOC(=O)C(C(=O)Nc1ccc(C)cc1)C1CCCCC1 (stereo unspecified) the results were EphB4 ephrin blk 0 and DAT uptake mod 0.43.
Screening CC1(c2nnc(-c3ccc(F)cc3)o2)CC(c2ccccc2)=NO1 (stereo unspecified) returned DAT uptake mod -1.6.

Screens deposited in PubChem BioAssay by several laboratories.
